This is part of a sample that, as a whole, favours compounds with a hit. Of some 83,000 tested, about 20% had one in any assay.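 Note: values are percent growth. 100 is the growth of untreated cells, values between 100 and 0 indicate rising inhibition; between -100 and 0 indicates cell death.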 Calls of active or inactive are those of the source. The calls were made as follows: active = growth percent below 10; inactive = the rest.
What was measured:
Assay in all cases: NCI-60 one-dose screen, 48 h (100 = growth as untreated, 0 = no growth, -100 = all killed)
Conditions in all cases: 10 µM unless noted
NCI-H23 lung = tested on: NCI-H23 lung
NCI-H226 lung = tested on: NCI-H226 lung
NCI-H322M lung = tested on: NCI-H322M lung
HOP-62 NSCLC = tested on: HOP-62 NSCLC
NCI-H460 lung = tested on: NCI-H460 lung
NCI-H522 lung = tested on: NCI-H522 lung
A549/ATCC NSCLC = tested on: A549/ATCC NSCLC
786-0 renal = tested on: 786-0 renal
COLO 205 colon = tested on: COLO 205 colon

Measured: growth

O=C1Nc2cc(Cl)ccc2/C1=C/c1cccc(OCc2ccccn2)c1
inactive: NCI-H23 lung 19.6% | NCI-H226 lung 38.6% | NCI-H322M lung 68.2% | HOP-62 NSCLC 17.4% | NCI-H460 lung 13.9% | A549/ATCC NSCLC 37.5% | 786-0 renal 10.8% | COLO 205 colon 51.7%
active: NCI-H522 lung -42.4%

CCCSc1nc(Nc2ccc(S(N)(=O)=O)cc2)c(C#N)c(-c2cc(OC)c(OC)c(OC)c2)n1
inactive: NCI-H23 lung 43.4% | NCI-H226 lung 32.7% | NCI-H322M lung 51.7% | HOP-62 NSCLC 32.5% | NCI-H460 lung 16.5% | NCI-H522 lung 18.2% | A549/ATCC NSCLC 17.9% | 786-0 renal 41.5%
active: COLO 205 colon 8.62%

NS(=O)(=O)c1ccc(CCNC(=O)CSc2ccc(-c3ccc(Br)cc3)nn2)cc1
inactive: NCI-H23 lung 47.2% | NCI-H226 lung 70.3% | NCI-H322M lung 81.2% | HOP-62 NSCLC 75.9% | NCI-H460 lung 51.4% | NCI-H522 lung 52.9% | A549/ATCC NSCLC 62% | 786-0 renal 75.3% | COLO 205 colon 83.6%

O=c1[nH]c2ccc(Cl)cc2cc1CSc1nccc(-c2ccc(Cl)cc2)n1
inactive: NCI-H23 lung 53.9% | NCI-H322M lung 56.8% | NCI-H460 lung 36.6% | NCI-H522 lung 33.6% | A549/ATCC NSCLC 50.1% | 786-0 renal 49.8% | COLO 205 colon 71.7%
active: NCI-H226 lung 8.77% | HOP-62 NSCLC 7.77%

COc1c(F)ccc(C(=O)Nc2ccc3nc(NC(=O)C4CCCN(S(=O)(=O)c5ccc(C#N)cc5)C4)sc3c2)c1F (stereo unspecified)
inactive: NCI-H23 lung 88.9% | NCI-H226 lung 90.3% | NCI-H322M lung 101% | HOP-62 NSCLC 104% | NCI-H460 lung 96.8% | NCI-H522 lung 85.7% | A549/ATCC NSCLC 91.6% | 786-0 renal 75.5% | COLO 205 colon 96.9%

O=C(Nc1ccccc1)N1CCN(c2cc(-c3cn(-c4ccccc4)nc3-c3cccc(O)c3)ccn2)CC1
inactive: NCI-H23 lung 71% | NCI-H226 lung 75.4% | NCI-H322M lung 104% | HOP-62 NSCLC 80.8% | NCI-H460 lung 70% | NCI-H522 lung 74.1% | A549/ATCC NSCLC 53.9% | 786-0 renal 94.6% | COLO 205 colon 45.1%

O=c1oc2ccccc2cc1-c1csc(N=Nc2c(O)[nH]c3ccc(Cl)cc23)n1
inactive: NCI-H23 lung 98.7% | NCI-H226 lung 98.3% | NCI-H322M lung 114% | HOP-62 NSCLC 101% | NCI-H460 lung 109% | NCI-H522 lung 98.7% | A549/ATCC NSCLC 102% | 786-0 renal 86.3% | COLO 205 colon 136%

COc1cc2c3c(n(CCCN4CCC[C@@H]4CO)c(=O)c2cc1OC)-c1cc2c(cc1C3=O)OCO2
active: NCI-H23 lung -85.7% | NCI-H226 lung -66.5% | NCI-H322M lung -96.5% | HOP-62 NSCLC -53.3% | NCI-H460 lung -71.8% | NCI-H522 lung -82.1% | A549/ATCC NSCLC -83.3% | 786-0 renal -86.3% | COLO 205 colon -68.3%

COc1ccc2c(c1)c(/C=N/Nc1ccc3ccccc3n1)cn2C
active: NCI-H460 lung -64.8% | NCI-H522 lung 3.83% | 786-0 renal -87% | COLO 205 colon -82.7%
inactive: NCI-H23 lung 36.4% | NCI-H226 lung 32.9% | NCI-H322M lung 36.2% | HOP-62 NSCLC 38.1% | A549/ATCC NSCLC 14.9%

COC(=O)C[C@](O)(CCCC(C)(C)O)C(=O)O[C@H]1C(OC)=C[C@@]23CCCN2CCc2cc4c(cc2[C@@H]13)OCO4
active: NCI-H23 lung -53.9% | NCI-H226 lung -21.4% | NCI-H322M lung -3.53% | NCI-H460 lung -3.74% | NCI-H522 lung -68.7% | A549/ATCC NSCLC -18.5% | 786-0 renal -14.4% | COLO 205 colon -42.3%
inactive: HOP-62 NSCLC 14.3%

Clc1ccc(-c2ccc(OCCCN3CCN(c4ccncc4)CC3)cc2)cc1
active: NCI-H460 lung -6.61% | COLO 205 colon -77.8%
inactive: NCI-H23 lung 50.7% | NCI-H226 lung 62.5% | NCI-H322M lung 91% | HOP-62 NSCLC 54.3% | NCI-H522 lung 67.8% | A549/ATCC NSCLC 59.1% | 786-0 renal 56.4%

COc1c(F)ccc(C(=O)Nc2ccc3nc(NC(=O)C4CCCN(S(=O)(=O)C5CC5)C4)sc3c2)c1F (stereo unspecified)
inactive: NCI-H23 lung 31.5% | NCI-H226 lung 34.8% | NCI-H322M lung 65.2% | HOP-62 NSCLC 68.4% | NCI-H460 lung 48.5% | NCI-H522 lung 40.7% | A549/ATCC NSCLC 54% | 786-0 renal 31.1% | COLO 205 colon 32.4%

COc1c(F)ccc(C(=O)Nc2ccc3nc(NC(=O)C4CCCN(S(=O)(=O)c5cccc(C(F)(F)F)c5)C4)sc3c2)c1F (stereo unspecified)
inactive: NCI-H23 lung 96.9% | NCI-H226 lung 93.6% | NCI-H322M lung 98.9% | HOP-62 NSCLC 99% | NCI-H460 lung 79.4% | NCI-H522 lung 85.2% | A549/ATCC NSCLC 79.4% | 786-0 renal 60.9% | COLO 205 colon 84.6%

O=c1[nH]c(=O)c2c(-c3cc4ccccc4oc3=O)ccnc2[nH]1
inactive: NCI-H23 lung 61.3% | NCI-H226 lung 74.8% | NCI-H322M lung 97% | HOP-62 NSCLC 26.4% | NCI-H460 lung 88.8% | NCI-H522 lung 68.5% | A549/ATCC NSCLC 91.9% | 786-0 renal 43.9% | COLO 205 colon 108%

From PubChem BioAssay (NCI)
